Results on eleven compounds are retold here after PubChem BioAssay.

Values joined by “and” are separate entries in the source; they are usually repeats but may differ in a detail not shown here. Identical values can stand only once. Active and inactive are the calls of the source.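 The calls were made as follows, unless noted: active = inhibition at or above 50% relative to wild type and mutant plate controls; inactive = inhibition below 50%.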

In general, inhibition refers to the change of the read-out against control, counted positive when it falls.

Test [1] is described as follows: inhibitors of mutant huntingtin aggregation, primary screen, imaging, exon1htt(103Q)mCFP cells, high-content imaging (AID 483;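 active = visual image review flags a hit and inhibition of aggregation exceeds 20%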;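 also: compound exposure lasted 3 days before fixation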;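 as to nuclei count: percent of the per-plate median nuclei count of sample wells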). As to conditions: exon1htt(103Q)mCFP cell line, aggregate imaging, at 2 µM; inhibition of aggregation: stronger effect = higher value; nuclei count: measured here: cell count, toxicity.
A short description of test [2]: inhibitors of E-selectin induction by TNFa, primary screen, imaging, HUVEC, immunofluorescence, MLSMR starter and 10KST1 sets (AID 487;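 active = visually confirmed hit in the image check and inhibition above 20%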;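 as to inhibition: signal is fraction of cell area covered by stained E-selectin grains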;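 as to nuclei count: 100% = median nuclei count of all wells on the same plate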). As to conditions: HUVEC TNFalpha-induced E-selectin immunofluorescence imaging, at 2 µM; inhibition: stronger effect = higher value; nuclei count: measured here: cell number, toxicity.
Test [3] is described as follows: DUSP6 inhibitors restoring Erk phosphorylation by chemical complementation, primary imaging in DUSP6-transfected HeLa (AID 609;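 active = compounds giving at least 50% inhibition in the cell-based MKP-3 phosphatase rescue imaging test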;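 as to inhibition: phospho-Erk level distribution per well compared with pooled transfected vehicle control wells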). As to conditions: HeLa MKP-3 transfected, phospho-Erk imaging KS statistic, at 10 µM, cells stimulated with TPA for 15 min.
In test [4] the target is Dual specificity protein phosphatase 6 (Homo sapiens) (UniProt Q16828). The description is as above. As to conditions: HeLa MKP-3 transfected, phospho-Erk imaging KS statistic; at 10 µM; stronger effect = higher value; cells stimulated with TPA for 15 min.
Chain of Dual specificity protein phosphatase 6 (Homo sapiens) (Q16828 whole entry, looked up): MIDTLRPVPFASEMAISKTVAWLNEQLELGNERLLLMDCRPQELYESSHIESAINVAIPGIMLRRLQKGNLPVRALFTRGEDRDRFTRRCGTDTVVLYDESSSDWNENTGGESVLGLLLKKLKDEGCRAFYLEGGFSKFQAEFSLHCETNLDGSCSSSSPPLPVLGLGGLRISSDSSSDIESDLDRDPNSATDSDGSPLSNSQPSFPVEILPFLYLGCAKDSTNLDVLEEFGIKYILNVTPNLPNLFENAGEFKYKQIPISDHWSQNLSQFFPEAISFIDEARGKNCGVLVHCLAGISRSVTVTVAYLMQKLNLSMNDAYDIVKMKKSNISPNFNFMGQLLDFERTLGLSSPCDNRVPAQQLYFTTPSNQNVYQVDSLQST
The target in test [5] is Voltage-gated potassium channel subunit beta-2 (Rattus norvegicus) (UniProt P62483). Kind of test: KvBeta enzyme negative modulators, primary screen, biochemical, NADPH fluorescence (AID 622;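 active = fluorescence slope higher than the sample average by over 3 SD, cut at about -0.22 in these data, passing the limit was not always enough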;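 also: slope of raw intensity against log time taken from 70 to 1610 s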). As to conditions: recombinant KvBeta, 4-cyanobenzaldehyde reduction, at 10 µM, stronger effect = higher value.
Chain of Voltage-gated potassium channel subunit beta-2 (Rattus norvegicus) (P62483 whole entry, looked up): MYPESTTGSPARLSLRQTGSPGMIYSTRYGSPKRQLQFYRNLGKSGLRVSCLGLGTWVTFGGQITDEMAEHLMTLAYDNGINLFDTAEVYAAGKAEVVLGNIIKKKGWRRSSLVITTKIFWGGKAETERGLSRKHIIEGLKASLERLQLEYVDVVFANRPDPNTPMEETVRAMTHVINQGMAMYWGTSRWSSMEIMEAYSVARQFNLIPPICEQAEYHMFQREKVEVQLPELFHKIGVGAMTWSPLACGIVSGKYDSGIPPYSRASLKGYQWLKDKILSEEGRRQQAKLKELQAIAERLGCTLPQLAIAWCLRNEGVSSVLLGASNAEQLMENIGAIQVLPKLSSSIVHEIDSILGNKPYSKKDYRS
The target is the same in test [6]. Kind of test: KvBeta positive modulators, primary screen, biochemical, NADPH fluorescence (AID 623;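 active = NADPH fluorescence slope more negative than the mean of all samples by about 3 SD, 99.7% confidence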;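 also: fluorescence intensity change per second fitted from 20 to 320 s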). The settings on record: Recombinant KvBeta, NADPH fluorescence decrease slope, 10 min; at 10 µM; stronger effect = lower value.
For test [7], the target named is Alpha-2C adrenergic receptor (Homo sapiens) (UniProt P18825). The test is described as follows: modulators of alpha2C/GIRK thallium flux, primary screen, cell-based, HEK293 alpha2C/GIRK1/2 (AID 624;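 active = fluorescence slope after compound addition differing from the mean of all screened samples at 99.7% confidence, in either direction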;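 also: slope of fluorescence ratio to pre-addition baseline per second over 15 to 24 s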). As to conditions: thallium flux BTC fluorescence, at 10 µM, actives lie on both sides.
Chain of Alpha-2C adrenergic receptor (Homo sapiens) (P18825 whole entry, looked up): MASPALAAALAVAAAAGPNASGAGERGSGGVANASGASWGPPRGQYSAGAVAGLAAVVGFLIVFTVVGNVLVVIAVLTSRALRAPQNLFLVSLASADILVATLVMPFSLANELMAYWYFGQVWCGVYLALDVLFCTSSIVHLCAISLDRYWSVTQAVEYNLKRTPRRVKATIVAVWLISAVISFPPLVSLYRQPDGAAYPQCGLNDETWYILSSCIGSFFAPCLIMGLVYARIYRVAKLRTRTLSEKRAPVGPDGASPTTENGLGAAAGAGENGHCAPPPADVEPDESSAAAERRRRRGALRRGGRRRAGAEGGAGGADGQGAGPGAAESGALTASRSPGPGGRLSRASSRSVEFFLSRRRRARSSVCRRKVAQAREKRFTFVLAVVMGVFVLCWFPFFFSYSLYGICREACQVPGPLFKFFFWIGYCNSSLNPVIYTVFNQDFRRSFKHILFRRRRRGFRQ
The nature of test [8]: inhibitors of larval lipid processing in zebrafish, primary screen, whole organism, PED6 fluorescence, gall bladder and intestine (AID 686;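 active = a full or partial loss of lipid-probe fluorescence in the fish gall bladder, intestine or both, judged by eye; inactive = no fluorescence loss, or compound toxic to the fish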;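 also: larvae 5 to 7 days old with five fish per well; signal comes from phospholipase A2 cleavage of quenched PED6 carried via bile; overnight exposure to compound and PED6 before scoring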). The settings on record: Zebrafish larvae PED6 lipid processing, fluorescence scoring; screened at 20 µM (by protocol).
Test [9] in a line: inhibitors of Chlamydomonas gravitaxis, primary screen, whole organism, Chlamydomonas reinhardtii, WT vs cilia-less mutant, absorbance, 96-well (AID 463189).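 Also: 0% = wild type cc124 cells in DMSO and 100% = ciliumless bld1 mutant cells.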 As to conditions: OD600 absorbance, 2 days, at 10 µM, stronger effect = higher value.
A short description of test [10]: inhibitors of Sendai virus-induced IRF3 signaling, primary screen, TLR/RLR signaling modifier project, cell-based, Sendai virus stimulus, luciferase, 10K MLSCN set (AID 602276;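 active = inhibition at or above 50% at 10 µM; inactive = inhibition below 50%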;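 also: firefly luciferase from ISG56 promoter only with Renilla not read in this screen; 0% = Sendai virus plus DMSO and 100% = medium plus DMSO without virus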). The settings on record: HEK293 RL24 IRF3 luciferase reporter, at 10 µM, stronger effect = higher value. (Reporter assays use an easily measured gene product as a stand-in for the process of interest.)

Test [11] can be described thus: inhibitors of poly I:C-induced TLR3 signaling, primary screen, cell-based, poly I:C stimulus, luciferase, 10K MLSCN set (AID 602277;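 active = inhibition of the reporter signal at or above 50%; inactive = inhibition below 50%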). The settings on record: HEK293-TLR3 RL24 IRF3 luciferase reporter, at 10 µM, stronger effect = higher value.
The mark [12] stands for this setting: measured here: cell density z-score.
Where [13] appears, read: measured here: nuclear c-Myc green intensity z-score.
[14] abbreviates: measured here: nuclear pErk red intensity z-score, stronger effect = higher value.

With `Oc1c(I)cc(Cl)c2cccnc12`, the inhibition of aggregation in test [1] is -1.7% (inactive). The nuclei count in test [1] came to 76.8%; in test [2] it was 108%. In addition, the inhibition in [2] was -52% (inactive); in test [4], 23.4% (inactive); in test [9] it was -0.595% (inactive); in test [10], 0.651% (inactive); in [11] it was 31.6% (inactive). Further, the z-score in test [3] (setting [12]) is -0.367; in test [3] (setting [13]), 0.593; in test [3] (setting [14]) it was -0.324. Also, the fluorescence slope in [5] was -0.459 (inactive). The NADPH fluorescence slope in test [6] was -3.6e-05 (inactive). For the same compound, the slope in [7] is 0.00439 (inactive). In test [8], the compound was called inactive.
Consider `Cc1cccc(N2CN=c3s/c(=C\c4ccncc4)c(=O)n3C2)c1`, for which, in test [1], the inhibition of aggregation was 13.2% (inactive). Also, the nuclei count in [1] stood at 99.6%; in test [2] it was 121%. For the same compound, the inhibition in [2] is -56.6% (inactive); in test [4], -10.5% (inactive); in [9] it was 22.1% (inactive); in test [10] it was 10.3% (inactive); in test [11] it was -3.47% (inactive). Moreover, the z-score was -0.505 in test [3] (setting [12]), -1.69 in test [3] (setting [13]) and 1.18 in [3] (setting [14]). In addition, the fluorescence slope in test [5] is -0.334 (inactive). In addition, the NADPH fluorescence slope in test [6] was 5.8e-06 (inactive). In addition, the slope in test [7] was 0.00412 (inactive). In addition, in test [8], the outcome was inactive.
For `Cc1cn([C@H]2C=C[C@@H](CO)O2)c(=O)[nH]c1=O`, the inhibition of aggregation in [1] is -10.6% (inactive). Besides, the nuclei count in test [1] came out at 106%; in [2] it was 123%. Also, the inhibition in test [2] is -114% (inactive); in test [4], 7.39% (inactive); in test [9] it was -4.19% (inactive) and -13.6% (inactive); in test [10], 16.3% (inactive); in test [11] it was 37.9% (inactive). For the same compound, the z-score is -0.857 in test [3] (setting [12]), 1.21 in test [3] (setting [13]) and -0.244 in test [3] (setting [14]). For the same compound, in test [5], the fluorescence slope is -0.461 (inactive). In addition, the NADPH fluorescence slope in test [6] is 2.9e-05 (inactive). The slope in [7] is 0.00508 (inactive). Moreover, in [8], the result was inactive.
Consider `O=c1c(O)c(-c2ccc(O)cc2O)oc2cc(O)cc(O)c12`, for which the inhibition of aggregation in test [1] was 2.1% (inactive). In addition, the nuclei count amounted to 102% in test [1] and 114% in test [2]. In addition, the inhibition in test [2] was 3% (inactive); in test [4], -0.493% (inactive); in test [9], 8.46% (inactive) and 17% (inactive); in test [10] it was 11.8% (inactive); in [11], 29.6% (inactive). Also, the z-score is -0.466 in test [3] (setting [12]), 0.679 in test [3] (setting [13]) and 0.0465 in test [3] (setting [14]). The fluorescence slope in test [5] is -0.439 (inactive). Moreover, the NADPH fluorescence slope in test [6] is -0.000116 (inactive). In [7], the slope is 0.00575 (inactive). Further, in test [8], the result was inactive.
Consider `CC(=O)OCC1=C(C(=O)O)N2C(=O)[C@@H](NC(=O)Cc3cccs3)[C@H]2SC1`, for which the inhibition of aggregation in test [1] is -14.4% (inactive). Also, the nuclei count in test [1] was found to be 85.4%; in test [2], 116%. Moreover, the inhibition in [2] was -35% (inactive); in [4] it was 17.3% (inactive); in test [9] it was 7.69% (inactive) and 18.3% (inactive); in test [10], 10.9% (inactive); in [11], 35.2% (inactive). The z-score in test [3] (setting [12]) was -0.65; in test [3] (setting [13]), -0.0505; in test [3] (setting [14]), -0.555. Besides, the fluorescence slope in test [5] was -0.429 (inactive). For the same compound, the NADPH fluorescence slope in [6] was -5.9e-05 (inactive). Further, the slope in [7] was 0.00483 (inactive). The outcome in [8] was inactive.
`CC(=O)[C@@]1(O)CC[C@H]2[C@@H]3C[C@H](C)C4=CC(=O)C=C[C@]4(C)[C@@]3(F)[C@@H](O)C[C@@]21C`: in test [1], the inhibition of aggregation is 10.8% (inactive). Moreover, the results for the nuclei count in test [1] and in [2] were 60.1% and 121%, respectively. Moreover, the inhibition in test [2] is -32.9% (inactive); in [4] it was 7.39% (inactive); in [9], -2.25% (inactive); in test [10] it was 13.2% (inactive); in test [11], 38.7% (inactive). Besides, the z-score in [3] (setting [12]) was 0.696; in test [3] (setting [13]), 0.132; in test [3] (setting [14]), 1.25. In addition, in test [5], the fluorescence slope is -0.416 (inactive). For the same compound, the NADPH fluorescence slope in test [6] is -5e-05 (inactive). The slope in [7] is 0.0055 (inactive). Also, in test [8], the compound was classed as inactive.
`CC(C)NCC(O)COc1ccc(CC(N)=O)cc1` (stereo not given): in [1], the inhibition of aggregation is -3.8% (inactive). For the same compound, the results for the nuclei count in [1] and in test [2] were 97.3% and 135%, respectively. In addition, the inhibition in test [2] is -96.5% (inactive); in [4], -2.46% (inactive); in test [9], -6.18% (inactive) and -8.19% (inactive); in test [10] it was -12.5% (inactive); in test [11] it was -8.56% (inactive). In addition, the z-score in test [3] (setting [12]) is -1.26; in test [3] (setting [13]), -0.177; in [3] (setting [14]), -0.441. In addition, in test [5], the fluorescence slope was -0.47 (inactive). The NADPH fluorescence slope in test [6] was 1.8e-05 (inactive). In addition, the slope in [7] is 0.00481 (inactive). Also, the call in test [8] was inactive.
Turning to `CCc1oc2ccccc2c1C(=O)c1cc(Br)c(O)c(Br)c1`, in test [1], the inhibition of aggregation was -4.4% (inactive). Further, the nuclei count in [1] came to 98%; in test [2], 132%. Further, the inhibition is -113% (inactive) in [2]; 17.3% (inactive) in [4]; 129% (active) in [9]; 18.5% (inactive) in [10]; 30.1% (inactive) in test [11]. The z-score in [3] (setting [12]) was 0.0952; in test [3] (setting [13]), 0.368; in test [3] (setting [14]), 0.987. Further, the fluorescence slope in [5] is -0.429 (inactive). For the same compound, the NADPH fluorescence slope in [6] is 3.1e-06 (inactive). The slope in test [7] was 0.00421 (inactive). Also, the outcome in test [8] is “inactive; toxic”.
For the compound `O=c1[nH]c(=O)n([C@H]2C[C@H](O)[C@@H](CO)O2)cc1F`, in test [1], the inhibition of aggregation was -11.9% (inactive). For the same compound, the nuclei count in test [1] is 10.3%; in [2] it was 116%. Besides, the inhibition in test [2] was -47% (inactive); in test [4], 3.59% (inactive); in test [9], -13.9% (inactive); in test [10], -38.5% (inactive); in [11], 15.4% (inactive). Further, the values for the z-score in [3] (setting [12]), in test [3] (setting [13]) and in [3] (setting [14]) were 0.0804, 0.765 and -0.71, respectively. In addition, the fluorescence slope in test [5] is -0.533 (inactive). For the same compound, the NADPH fluorescence slope in test [6] was -5.3e-05 (inactive). The slope in test [7] was 0.00542 (inactive). Further, the outcome in test [8] was inactive.
For `Cc1cccc(CN2CCN(C(c3ccccc3)c3ccc(Cl)cc3)CC2)c1` (stereo not given), the inhibition of aggregation in test [1] is -13.4% (inactive). Also, the figures for the nuclei count in test [1] and in test [2] were 103% and 122%, respectively. The inhibition is -28.5% (inactive) in [2]; 1.48% (inactive) in test [4]; -15.7% (inactive) in test [9]; 6.06% (inactive) in [10]; 30.8% (inactive) in test [11]. In addition, the z-score in test [3] (setting [12]) was -0.832; in test [3] (setting [13]), -0.304; in [3] (setting [14]), -0.398. In test [5], the fluorescence slope was -0.508 (inactive). Further, the NADPH fluorescence slope in test [6] is -3.3e-06 (inactive). Besides, the slope in test [7] is 0.00615 (inactive). In addition, the compound was classed as inactive in test [8].
With `COc1ccc(CN(CCN(C)C)c2ccccn2)cc1`, the inhibition of aggregation in [1] is -1.2% (inactive). Moreover, the values for the nuclei count in [1] and in test [2] were 105% and 113%, respectively. The inhibition in test [2] was -37.9% (inactive); in test [4], 3.45% (inactive); in [9], 3.64% (inactive) and 20.5% (inactive); in test [10], 16.8% (inactive); in [11], 30.1% (inactive). The z-score in test [3] (setting [12]) is -0.442; in [3] (setting [13]), -0.558; in [3] (setting [14]), 1.54. Also, in test [5], the fluorescence slope is -0.507 (inactive). Moreover, the NADPH fluorescence slope in [6] is 9.4e-06 (inactive). Also, the slope in test [7] was 0.00533 (inactive). Moreover, the call in test [8] was inactive.
